{"source": "paper PMC4336329", "about": "(PLoS ONE, 2015)", "note": "The whole screen tested about 310,000 compounds, of which about 14,000 (4.5%) showed an effect of 50% or more. Effects have a minus sign here. Many of the other results were omitted from the sample, so strong results are more common in it than they were.", "data": [{"target": "human ether-à-go-go-related gene (hERG) potassium channel (human, UniProt Q12809)", "sequence (Q12809 whole entry, looked up)": "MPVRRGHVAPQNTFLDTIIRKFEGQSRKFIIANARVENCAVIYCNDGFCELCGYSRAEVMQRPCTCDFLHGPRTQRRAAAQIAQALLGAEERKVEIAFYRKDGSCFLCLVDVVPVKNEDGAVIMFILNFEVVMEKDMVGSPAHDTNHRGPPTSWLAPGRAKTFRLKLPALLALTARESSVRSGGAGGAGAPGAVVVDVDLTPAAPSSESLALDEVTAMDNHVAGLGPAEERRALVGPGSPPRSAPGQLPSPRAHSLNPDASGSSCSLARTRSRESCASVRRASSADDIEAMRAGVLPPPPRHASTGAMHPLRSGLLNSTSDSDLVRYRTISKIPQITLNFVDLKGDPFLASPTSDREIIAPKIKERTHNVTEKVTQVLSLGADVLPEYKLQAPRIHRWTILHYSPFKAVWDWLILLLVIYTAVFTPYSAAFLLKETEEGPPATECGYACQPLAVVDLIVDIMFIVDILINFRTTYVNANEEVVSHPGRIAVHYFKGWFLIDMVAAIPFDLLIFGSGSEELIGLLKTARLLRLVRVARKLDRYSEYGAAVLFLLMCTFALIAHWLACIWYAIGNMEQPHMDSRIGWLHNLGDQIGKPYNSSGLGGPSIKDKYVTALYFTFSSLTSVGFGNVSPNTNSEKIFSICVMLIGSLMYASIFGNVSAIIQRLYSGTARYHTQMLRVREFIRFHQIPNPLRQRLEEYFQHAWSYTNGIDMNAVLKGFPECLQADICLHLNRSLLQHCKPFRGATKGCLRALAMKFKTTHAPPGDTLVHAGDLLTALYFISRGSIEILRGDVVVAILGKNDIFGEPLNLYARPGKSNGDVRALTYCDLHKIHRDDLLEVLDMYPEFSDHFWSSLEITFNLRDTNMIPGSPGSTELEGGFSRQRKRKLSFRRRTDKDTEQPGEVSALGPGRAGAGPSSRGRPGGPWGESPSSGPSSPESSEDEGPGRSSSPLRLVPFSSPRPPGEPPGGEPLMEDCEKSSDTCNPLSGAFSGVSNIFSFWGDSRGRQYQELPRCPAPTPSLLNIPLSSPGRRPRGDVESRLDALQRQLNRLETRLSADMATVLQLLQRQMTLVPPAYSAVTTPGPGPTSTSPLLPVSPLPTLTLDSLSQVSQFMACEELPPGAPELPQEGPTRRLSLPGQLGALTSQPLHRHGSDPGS", "assay": "primary screen, population patch clamp on CHO cells stably expressing hERG; higher = less effect of the substance", "units": {"hERG current change (%, negative = inhibition) at 10uM": "%"}, "values": [{"compound": "COc1ccccc1CN(C(=O)CNC(=O)c1ccco1)C(C(=O)NCC1CCCO1)c1ccccc1", "note": "(centres unmarked);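 note: peak tail current of the secondary pulse compared with the same well before compound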", "hERG current change (%, negative = inhibition) at 10uM": 10}, {"compound": "O=C(CN1CCN(C(=O)C2COc3ccccc3O2)CC1)Nc1ccc(F)cc1", "note": "(centres unmarked)", "hERG current change (%, negative = inhibition) at 10uM": -75.7}, {"compound": "CSC1=N/C(=C\\c2ccccc2F)C(=O)S1", "hERG current change (%, negative = inhibition) at 10uM": -3.24}, {"compound": "CCCCCCOC(=O)C[N+](C)(C)CCOC1CC2CCC1(C)C2(C)C.[Cl-]", "note": "(centres unmarked)", "hERG current change (%, negative = inhibition) at 10uM": -78.1}, {"compound": "CCC(C)(C)n1nnnc1C(c1cccs1)N1CCCCC1", "note": "(centres unmarked)", "hERG current change (%, negative = inhibition) at 10uM": -19.4}, {"compound": "CCC1CCCCN1CC(=O)Nc1ccc2c(c1)OCCO2", "note": "(centres unmarked)", "hERG current change (%, negative = inhibition) at 10uM": 10.6}, {"compound": "COc1ccc(CCNCc2ccccc2)cc1.O=C(O)C(=O)O", "hERG current change (%, negative = inhibition) at 10uM": -23.9}, {"compound": "O=C(c1ccccc1)N1CCN(c2ccccc2F)CC1", "hERG current change (%, negative = inhibition) at 10uM": 10.1}, {"compound": "Cc1cc(-c2ccc(Cl)cc2)n2nc(C)cc2n1", "hERG current change (%, negative = inhibition) at 10uM": 4.45}, {"compound": "CCc1ccccc1Nc1nc(N)nc(COC(=O)CCNS(=O)(=O)c2ccccc2)n1", "hERG current change (%, negative = inhibition) at 10uM": -62.7}, {"compound": "COc1ccc(CNC(=O)[C@@H]2CC=C[C@@H]3CCN(Cc4ccc(Cl)c(Cl)c4)C(=O)[C@@H]32)cc1", "hERG current change (%, negative = inhibition) at 10uM": -8.85}, {"compound": "CSc1ccc(Cl)c(C(=O)Nc2ccc(N3CCOCC3)cc2)c1", "hERG current change (%, negative = inhibition) at 10uM": -1.67}, {"compound": "COc1cc(NC(=O)c2cccnc2)c(Cl)cc1NC(=O)c1ccc(Cl)cc1", "hERG current change (%, negative = inhibition) at 10uM": -0.00342}, {"compound": "O=C(N/C(=C/c1cccc([N+](=O)[O-])c1)C(=O)N1CCCCCC1)c1ccco1", "hERG current change (%, negative = inhibition) at 10uM": -28.2}, {"compound": "CCOC(=O)c1cnc(SC)nc1Oc1cccc(NC(=O)c2ccc(C)cc2)c1", "hERG current change (%, negative = inhibition) at 10uM": 11.4}, {"compound": "CCOc1ccc(N2C(=O)CC(NCCc3c[nH]c4ccccc34)C2=O)cc1", "note": "(centres unmarked)", "hERG current change (%, negative = inhibition) at 10uM": 1.45}, {"compound": "COc1ccc(OC)c2sc(N(CCCN(C)C)C(=O)CCS(=O)(=O)c3ccccc3)nc12.Cl", "hERG current change (%, negative = inhibition) at 10uM": -70.5}, {"compound": "Cc1cc(C(=O)OCC(=O)N2CCCC2)c2ccccc2n1", "hERG current change (%, negative = inhibition) at 10uM": -9.04}, {"compound": "CCCc1[nH]n(-c2nc3ccccc3s2)c(=O)c1C=NCC1CCCO1", "note": "(centres unmarked)", "hERG current change (%, negative = inhibition) at 10uM": -65.5}, {"compound": "Brc1ccc2ncnc(NCc3ccccc3)c2c1", "hERG current change (%, negative = inhibition) at 10uM": -10.3}, {"compound": "CN(C)CCCN(C(=O)c1cc2ccccc2oc1=O)c1nc2ccc(F)cc2s1.Cl", "hERG current change (%, negative = inhibition) at 10uM": -68.1}, {"compound": "CCOc1ccc2c(c1)nc(C)n2C", "hERG current change (%, negative = inhibition) at 10uM": 11.7}, {"compound": "Cc1ccc(S(=O)(=O)N2CCOC2CNC(=O)C(=O)NCc2ccccc2)cc1", "note": "(centres unmarked)", "hERG current change (%, negative = inhibition) at 10uM": -10.3}, {"compound": "CCN1CCN(C(c2ccccc2F)c2nnnn2Cc2ccc3c(c2)OCO3)CC1.Cl", "note": "(centres unmarked)", "hERG current change (%, negative = inhibition) at 10uM": -37.6}, {"compound": "Cc1cccc(NC(=O)c2cc([N+](=O)[O-])ccc2N2CCCCC2)n1", "hERG current change (%, negative = inhibition) at 10uM": -35.1}, {"compound": "Fc1ccc(CN2CCN(c3ncnc4scc(-c5ccccc5)c34)CC2)cc1", "hERG current change (%, negative = inhibition) at 10uM": -39.9}, {"compound": "CCSc1nnc(-c2cccc(S(=O)(=O)N(C)C)c2)n1-c1cc(OC)ccc1OC", "hERG current change (%, negative = inhibition) at 10uM": -49.8}, {"compound": "OCC1(Cc2ccccc2)CCCN(Cc2ccc3c(c2)OCCO3)C1", "note": "(centres unmarked)", "hERG current change (%, negative = inhibition) at 10uM": -24.6}, {"compound": "COc1ccccc1C(=O)NCc1ccco1", "hERG current change (%, negative = inhibition) at 10uM": 9.61}, {"compound": "CN(Cc1ccccc1NS(=O)(=O)c1ccc2ccccc2c1)C1CCCCC1.Cl", "hERG current change (%, negative = inhibition) at 10uM": 7.73}, {"compound": "O=C(NCc1ccccc1)C(c1ccccn1)N(C(=O)c1csnn1)c1ccccc1F", "note": "(centres unmarked)", "hERG current change (%, negative = inhibition) at 10uM": -5.45}, {"compound": "Cc1ccc(S(=O)(=O)N(C)c2ccc(OC(=O)CN3C(=O)NC4(CCCC4)C3=O)cc2)cc1C", "hERG current change (%, negative = inhibition) at 10uM": 9.26}, {"compound": "CSCC(C)N1CCC(n2nccc2NC(=O)CCCc2ccccc2)CC1", "note": "(centres unmarked)", "hERG current change (%, negative = inhibition) at 10uM": -47.5}, {"compound": "Cn1c(CCN2CCN(c3ccc(F)cc3)CC2)nc2cc(NC(=O)c3ccco3)ccc21", "hERG current change (%, negative = inhibition) at 10uM": -63.6}, {"compound": "NC1=NC[C@H](Cc2ccccc2)N1CCCCC1CCCCC1", "hERG current change (%, negative = inhibition) at 10uM": -25.9}, {"compound": "N#Cc1ccsc1NC(=O)CN1CCN(c2ccccc2)CC1", "hERG current change (%, negative = inhibition) at 10uM": 1.63}, {"compound": "COc1ccc(S(=O)(=O)N2CCOc3ccccc32)cc1", "hERG current change (%, negative = inhibition) at 10uM": -1.55}, {"compound": "CCCN(C(=O)c1c(-c2ccccc2)noc1C)c1c(N)n(Cc2ccccc2)c(=O)[nH]c1=O", "hERG current change (%, negative = inhibition) at 10uM": 1.43}, {"compound": "Cc1ccc(S(=O)(=O)Cc2ccc(C(=O)N3CCCC3)o2)cc1", "hERG current change (%, negative = inhibition) at 10uM": -6.89}, {"compound": "COc1cccc(CN2CCC(C(=O)N3CCN(Cc4ccc5c(c4)OCO5)CC3)CC2)c1OC", "hERG current change (%, negative = inhibition) at 10uM": -39.5}, {"compound": "Oc1c(C(Nc2cccc(C(F)(F)F)c2)c2ccncc2)ccc2cccnc12", "note": "(centres unmarked)", "hERG current change (%, negative = inhibition) at 10uM": 12.3}]}]}
